Experimental data published in PubChem BioAssay AID686979 (National Center for Advancing Translational Sciences (NCATS), 2013).
In all, about 420,000 compounds went through this assay and about 50,000 (12%) were called active. Another 26% or so got no clear call; they are omitted. This is one part of a sample in which actives are shown more often than they occur. A number with no mark means an inactive call. Calls come from the whole dose curve; as a rule, active = well fitted inhibition curve with a large enough effect; inconclusive = small, poorly fitted or top-dose-only effect; inactive = flat fitted curve, though single readings scatter.

Assay: qHTS for Inhibitors of human tyrosyl-DNA phosphodiesterase 1 (TDP1): qHTS in cells in presence of CPT; note: nearly all actives have a fitted effect of over 55% in size
Settings: chicken DT40 Tdp1-/-;hTDP1 cells + 20 nM CPT, ATP luminescence, 48 h; series mostly up to 46.2 µM; activity change, negative = growth inhibition: at the top concentration
How it was run: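 Cell growth measured by CellTiter-Glo luminescence after a minimum 48 h, 37 C compound exposure with 20 nM CPT in Tdp1-knockout DT40 cells stably expressing hTDP1, seeded 400/well; qHTS titration format.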
% is set by controls: 0 for no effect and ±100 for the full control effect; potency is the fitted concentration of half-maximal effect.

| Compound | Potency | activity change, negative = growth inhibition |
| --- | --- | --- |
| C=CS(=O)c1sc(Cl)c(N2CCOCC2)c1[N+](=O)[O-] (stereo not given) | 0.731 µM (active) |  |
| O=S(=O)(NCC1CC1)c1ccc(F)c(Cl)c1 |  | 8.32% |
| CCSc1nc2sc3c(c2c(=O)[nH]1)CC(C)(C)OC3 |  | -6.76% |
| CC1C(=O)C(C)C(c2ccc(O)cc2)NC1c1ccc(O)cc1 (stereo not given) |  | -17.5% |
| O=C(NCCCNC(=O)c1ccccc1Cl)c1cnccn1 |  | 14.9% |
| COc1cc(C(=O)Nc2cc(C(F)(F)F)ccc2N2CCOCC2)ccc1O |  | -4.87% |
| CSCC[C@H](NC(=O)OC(C)(C)C)C(=O)N/N=C/c1cc2ccc(C)cc2nc1Cl |  | -28.8% |
| CCc1ccc(C(=O)NC(=S)Nc2ccccc2N2CCOCC2)cc1 |  | -29.2% |
| CCCNC(=O)C1(C)CCN(C(=O)c2cc(F)ccc2C)C1 (stereo not given) |  | -11.1% |
| CCOc1ccc(NC(=O)CN(C)CC(=O)NC(C)c2ccccc2)cc1OCC (stereo not given) |  | -9.01% |
| O=C(COc1ccc2c(C(F)(F)F)cc(=O)oc2c1)Nc1ccc2c(c1)OCCO2 |  | -7.01% |
| CSc1ccc(CNCCN2CCOCC2)cc1 |  | -4.96% |
| CC1CC1C(=O)OCC(=O)Nc1cccc(F)c1 (stereo not given) |  | -16.1% |
| O=[N+]([O-])c1cccc(C=NN=Cc2ccccc2O)c1 |  | 4.42% |
| CSCCC(NC(=O)c1ccco1)C(=O)NCCc1ccc(F)cc1 (stereo not given) |  | -11.6% |
| C[C@@H](NC(=O)c1nc[nH]c1C(=O)N1CCN(C(=O)OC(C)(C)C)CC1)c1ccccc1 |  | -20.9% |
| CO[C@]1(NC(=O)CSC(F)F)C(=O)N2C(C(=O)O)=C(CSc3nnnn3CCO)CO[C@H]21 |  | 1.05% |
| S=C(NCCC1=CCCCC1)Nc1ccccc1 | 16.4 µM (active) |  |
| COCCNC(=O)c1ccc(S(=O)(=O)c2ccc(Cl)cc2)c(NC(C)=O)c1 |  | -7.56% |
| Cc1ccccc1S(=O)(=O)NC(=O)C1(C)CCN1C(=O)C1(c2ccccc2)CCCC1 (stereo not given) | 14.6 µM (active) |  |
| O=C(CN1C(=O)C2C3C=CC(C3)C2C1=O)NCC1COc2ccccc2O1 (stereo not given) |  | 2.17% |
| COc1cccc(CNC(=O)CN2C(=O)CCc3cc(S(=O)(=O)N4CCOCC4)ccc32)c1 |  | -11.3% |
| O=C(C1CC1)N1CCc2cc(Br)cc(S(=O)(=O)N3CCN(c4ccccc4F)CC3)c21 |  | -21% |
| CCn1cc(C(=O)N[C@@H](C)C(=O)NCCO)c(=O)c2cc3c(cc21)OCO3 |  | 9.66% |
| CCOC(=O)c1sc(-c2cccc([N+](=O)[O-])c2)cc1N |  | 0.456% |

| Compound | Potency | activity change, negative = growth inhibition |
| --- | --- | --- |
| CCNC(=O)CCc1nc(-c2ccc(C(C)(C)C)cc2)no1 | 16.4 µM (active) |  |
| O=C1NC(CC(=O)N2CCC(n3c(C4CCC4)nc4cccnc43)CC2)c2ccccc21 (stereo not given) |  | -6.43% [at 9.04 µM] |
| Cc1cccc(C(=O)NCc2nnc(SC(C)C(=O)Nc3nnc(C)s3)n2C)c1 (stereo not given) |  | -34.3% |
| COC(=O)c1cccc(N(C(=O)CNC(=O)c2cccs2)C(C(=O)NCC2CCCO2)c2ccc(OC)c(OC)c2)c1 (stereo not given) |  | 1.61% |
| CCOC(=O)Nc1ccccc1N1C(=O)c2ccccc2C1=O |  | -2.91% |
| COc1cc(-c2nnc(NC(=O)CS(=O)(=O)c3ccc(Cl)cc3)o2)cc(OC)c1OC |  | -1.16% |
| Cn1c(=O)c2c(ncn2CC(=O)N/N=C/c2cn[nH]c2-c2ccc(F)cc2)n(C)c1=O |  | -11% |
| O=C(NCc1ccccc1)C1CCN(S(=O)(=O)c2ccc3[nH]c(=O)ccc3c2)CC1 |  | -5.45% |
| COc1ccc(NS(=O)(=O)c2ccc(Oc3c(C#N)cccc3C#N)cc2)cc1 | 10.3 µM (active) |  |
| COc1ccc(CCNC(=O)C2CCN(c3nn4c(=O)cc(C)nc4s3)CC2)cc1OC |  | 2.71% |
| COCCn1c(C)cc(C(=O)CSc2nnc(C3CC3)n2C2CC2)c1C |  | -5% |
| O=S(=O)(NC1CC1)c1ccc(Cl)cc1 |  | 16.8% |
| CC(=O)c1cc(C#N)c(SCC(=O)C(C)(C)C)nc1C | 2.82 µM (active) |  |
| COc1ccc(C(=O)OCc2cc(=O)n3ccsc3n2)cc1F |  | 11.4% |
| Cc1nn2c(=O)cc(COC(=O)c3cccc(NC(=O)COc4ccccc4Cl)c3)nc2s1 |  | -1.04% |
| CC[n+]1c(C)n(-c2ccccc2)c2ccc(NC(C)=O)cc21 | 6.51 µM (active) |  |
| COc1ccc(OC)c(NC(=O)c2cccc(S(=O)(=O)N3CCN(C(C)=O)CC3)c2)c1 |  | 4.49% |
| CC(C)(C)n1nc2c(c1NC(=O)c1cc3ccccc3o1)CSC2 |  | -29.8% |
| O=C1CCC(=O)N1CCC(=O)N(C(=O)NC1CCCCC1)C1CCCCC1 |  | 3.74% |
| Cc1c(CN2CCCC(C(=O)c3cccc(Cl)c3)C2)c(=O)n(-c2ccccc2)n1C (stereo not given) |  | -1.58% |
| CC1(C)OC(=O)C2=C(C[C@@H](C3CC3)O[C@H]2c2ccc(Cl)cc2)O1 |  | -2.98% |
| CCN(CC)c1ccc(C2C(C(N)=O)=C(C)Nc3nc(SCc4ccccc4)nn32)cc1 (stereo not given) |  | -2.6% |
| Cc1cccc(C(=O)OCC(=O)Nc2ccc(F)cc2)c1 |  | -20.9% |
| Cc1cc(=O)cc(C)n1-c1ccc(Cl)c(Cl)c1 |  | 0.528% |
| Cc1cccc(NC(=O)COC(=O)c2ccccc2OCc2cccc(Br)c2)c1 | 17.8 µM (active) |  |

| Compound | Potency | activity change, negative = growth inhibition |
| --- | --- | --- |
| COc1ccc(Cn2c(=O)[nH]c3cc(C(=O)N4CCN(C(=O)c5ccco5)CC4)ccc3c2=O)cc1 | 11.2 µM (active) |  |
| O=C(Nc1cccc(NC(=O)c2cccc(F)c2)c1)c1ccccc1 |  | -13.4% |
| Cc1cccc(-n2ncc(Cl)c(Cl)c2=O)c1 | 5.17 µM (active) |  |
| COc1ccccc1N1CCC(N2CCN(CC(C)(C)C)C(CCO)C2)CC1 (stereo not given) |  | -28.9% |
| O=C(O)CC(SCC(=O)Nc1ccc(Br)cc1)C(=O)O (stereo not given) |  | 15% |
| CCOP(=O)(OCC)C(Nc1ccc([N+](=O)[O-])cc1)c1ccc(Cl)cc1 (stereo not given) |  | -22% |
| COc1ccc(CN2CCCC(CNC(=O)c3ccc(F)cc3)C2)cc1OC (stereo not given) |  | -25.5% |
| Cc1cccc(N2C(=O)N3[C@H](c4ccc(F)cc4)[C@@H]4C(=O)N(C5CCCCC5)C(=O)[C@@H]4[C@]3(Cc3ccccc3)C2=O)c1 |  | -2.11% |
| CC1CN(C(=O)CCC(=O)NCCCN2CCC(Cc3ccccc3)CC2)c2cc(Cl)ccc2O1 (stereo not given) | 20.6 µM (active) |  |
| COc1ccc(-c2nc3cc(C)ccn3c2NC2CCCCC2)cc1SC1CCCCC1 | 29.6 µM (active) |  |
| O=C(O)CC/C(=N\NC(=O)c1ccc(F)cc1)c1ccc(Br)cc1 |  | 4.87% |
| COc1cccc(C(=O)NC2=NC(c3ccc(N(C)C)cc3)CC(=O)N2)c1 (stereo not given) |  | -17.6% |
| CC(C)NC(=O)c1ccccc1S(=O)c1ccccc1C#N (stereo not given) |  | -8.19% |
| O=C(CNS(=O)(=O)c1ccc2ccccc2c1)Nc1ccc(F)c(F)c1F |  | 3.97% |
| COc1ccc(Cc2nnc(SCC(=O)Nc3ccc(C)c(Cl)c3)[nH]c2=O)cc1 |  | 3.75% |
| CCN1C(=O)c2cccc3c(N)ccc1c23 | 11.6 µM (active) |  |
| CCOC(=O)C=Cc1ccc(C(=O)OCC)[nH]1 | 13 µM (active) |  |
| CCCCCCCCCCCCCCCCO |  | -5.61% |
| O=C(Oc1ccc([N+](=O)[O-])cc1)c1ccc2ccccc2n1 |  | -16.8% |
| NS(=O)(=O)c1ccc(CNC(=O)c2cc(S(=O)(=O)N3CCOCC3)ccc2N2CCCC2)cc1 |  | -10.3% |
| O=C(Nc1ccccc1N1CCOCC1)c1ccc(OCc2cscn2)cc1 |  | -9.05% |
| C/C(=N/OC(=O)c1ccc(Br)cc1)c1ccc(C)cc1 |  | 9.68% |
| CC1=C(C(=O)OCc2ccccc2)C(c2ccc(C(F)(F)F)cc2)NC(=O)N1CCCCCC(=O)O (stereo not given) |  | -2.79% |
| COc1ccc2nc(N3C(=O)C(O)=C(C(=O)c4ccco4)C3c3ccco3)sc2c1 (stereo not given) |  | 2.99% |
| O=c1oc2ccccc2cc1-c1cn(-c2ccccc2)c(=S)[nH]1 | 2.59 µM (active) |  |

| Compound | Potency | activity change, negative = growth inhibition |
| --- | --- | --- |
| CC(C)Cn1c(=O)c2ccccc2n2c(CCC(=O)NCc3ccccn3)nnc12 |  | -9.44% |
| Cc1c(NC(=O)CSc2nnnn2-c2ccc(C(=O)O)cc2)c(=O)n(-c2ccccc2)n1C |  | 16.4% |
| Cc1ccc(OCc2n[nH]c(=S)n2-c2ccccc2)cc1 |  | -19.1% |
| COc1ccc(CNC(=O)Cn2nnc(-c3ccccc3F)n2)cc1 |  | -5.73% |
| O=C(CCNS(=O)(=O)c1ccccc1C(F)(F)F)NCc1ccc2c(c1)OCO2 |  | -3.92% |
| O=C(Nc1cccc(S(=O)(=O)Nc2ccc(Cl)cc2)c1)c1ccc2c(c1)OCCO2 | 13 µM (active) |  |
| Cc1ccc([C@@H]2CC(=O)[C@@H]3CN(S(=O)(=O)c4ccc(C)cc4)[C@H](c4ccccc4F)C[C@@H]3N2S(=O)(=O)c2ccc(Cl)cc2)cc1 |  | -12.2% |
| c1ccc(C[C@H]2CNCCN2CCC23CC4CC(CC(C4)C2)C3)cc1 | 10.3 µM (active) |  |
| COCCn1c(C)cc(C(=O)CN2c3cccc4cccc(c34)S2(=O)=O)c1C |  | 9.37% |
| Cc1nnc(NCCO)c2ccccc12 |  | -21.7% |
| Cc1ccc(OC(=O)c2ccccc2C(=O)OCC(F)(F)C(F)F)cc1 |  | 4.61% |
| Cc1ccsc1C(=O)OCC(=O)NCCc1ccccc1 |  | -7.87% |
| Cc1ccc(C(=O)N2CCC(n3nccc3NC(=O)Nc3cccc(F)c3)CC2)cn1 |  | 1.87% |
| COc1cc(/C=N/NC(=O)CNC(=O)c2ccncc2)ccc1OC(C)=O |  | 11% |
| O=C(Nc1ccccc1Cl)N1CCN(c2ccc3nncn3n2)CC1 |  | 3.27% |
| CCOC(=O)c1cc2c(=O)n3ccccc3nc2n(CC2CCCO2)c1=NC(=O)c1ccccc1F (stereo not given) |  | -14.2% |
| Nc1ncnc2c1ncn2[C@@H]1O[C@H](CNS(=O)(=O)c2ccc(-c3ccno3)s2)[C@@H](O)[C@H]1O |  | -29.6% |
| Cc1ccc(CNC(=O)C2CCCN2S(=O)(=O)c2ccc3c(c2)C(C)(C)C(=O)N3C)cc1 (stereo not given) |  | -4.08% |
| Nc1ccc2c(c1)C(=Cc1cccnc1)c1ccccc1-2 |  | -6.16% |
| O=C(Nc1cccc(C(=O)N2CCCC2)c1)c1ccccc1 |  | -21.7% |
| COc1ccc(NC(=O)c2cc(-c3cc(OC)c(OC)c(OC)c3)nc3ccccc23)c(OC)c1 | 13 µM (active) |  |
| COCCCNC(=S)N(Cc1ccccc1)Cc1ccc(F)cc1 |  | -7.85% |
| C=CCNC(=O)c1ccc2nc(-c3ccco3)c(-c3ccco3)nc2c1 | 11.2 µM (active) |  |
| C/C(=N\Nc1nc(Nc2ccccc2)nc(N2CCOCC2)n1)c1cccs1 | 23.1 µM (active) |  |
| CCC(C)N1C(=S)SC(C)(C)C1N(O)C(=O)NC1CCCCC1 (stereo not given) |  | -24.1% |
